# Test results reported in paper PMC4552634, “A New Set of Chemical Starting Points with Plasmodium falciparum Transmission-Blocking Potential for Antimalarial Drug Discovery” (PLoS ONE, 2015).
# Screen size: about 13,000 compounds; about 3,200 (25%) showed an effect of 50% or more. The list shows a part of the results.
# System: P. falciparum stage V gametocytes
# Parameters: BacTiter-Glo ATP luminescence viability of purified stage V gametocytes in 384-well plates, per cent inhibition versus DMSO
# Conditions: 48 h, 5 µM; inhibitor
row,SMILES,% Inhibition [%]
1,COc1ccc2nccc([C@@H](O)CN3CCC(NC(=O)c4cc5c(Cl)cc(Cl)cc5[nH]4)CC3)c2c1 [TCMDC-141039],-18.46
2,COc1ccc2nccc([C@@H](O)CN3CCC(NC(=O)/C=C/c4ccnc5ccccc45)CC3)c2c1 [TCMDC-141103],15.04
3,Cc1cccc2nc(-c3ccc(-c4ccc(CN5CCC(CCN6CCCCC6)CC5)cc4)cc3)[nH]c12 [TCMDC-133929],114
4,CC(C)NCc1ccc(-c2ccc(NS(=O)(=O)c3cccc4cccnc34)cc2)cc1 [TCMDC-136476],32.43
5,Fc1cccc(COc2ccc(-n3ccc4c(NCCCn5ccnc5)ncnc43)cc2Cl)n1 [TCMDC-135092],-5.729
6,CCN(CC)CCOC(=O)c1ccc(NC(=O)c2cc(-c3ccc(C)cc3)nc3ccccc23)cc1 [TCMDC-124019],1.245
7,COc1cc2nc(N3CCC(CNC(=O)c4ccc(C(C)=O)cc4)CC3)nc(N)c2cc1OC.O=C(O)C(F)(F)F [TCMDC-138210],69.3
8,CCCN(CC1CC1)c1ncc(-c2ccccc2CNCc2ccccc2O)cn1 [TCMDC-132574],-10.65
9,Cc1cnc(N2CCN(CC3CCN(C)CC3)CC2)nc1Oc1ccc(-n2ccnc2)cc1 [TCMDC-132782],41.72
10,Cc1noc(C)c1-c1cccc(CNCc2ccc(-c3cccc(-c4nc5cc(F)ccc5[nH]4)c3)cc2)c1.O=C(O)C(F)(F)F [TCMDC-133060],13.66
11,O=C(Nc1cccc(CN2CCN(Cc3cccc(O)c3)CC2)c1)c1cc2ccccc2s1 [TCMDC-134623],-8.756
12,CC(C)N1CCC(N(Cc2ccc(-c3ccc(C(F)(F)F)cc3)cc2)C(=O)Cn2c(SCc3cccc(F)c3F)nc(=O)c3ccccc32)CC1 [TCMDC-141312],121.2
13,Cc1c(Cl)ccc2sc(N3CCN(C(=O)c4ccc([N+](=O)[O-])o4)CC3)nc12 [TCMDC-125453],88.71
14,CN1CCC(N(Cc2ccc(-c3ccc(C(F)(F)F)cc3)nc2)C(=O)Cn2c(CCc3cccc(F)c3F)cc(=O)c3ccccc32)CC1 [TCMDC-141407],27.49
15,CC(C)Oc1ccc(C=CC(=O)Nc2noc3ccccc23)cc1 [TCMDC-125292],41.66
16,Cc1ccc(C)c(Cn2c(N3CCC(C(=O)NCc4cccs4)CC3)nc3ccccc32)c1 [TCMDC-124399],-1.754
17,COc1ccc(CNC2CCN(C)CC2)cc1-c1ccc(OC)c(S(=O)(=O)NCc2ccccc2)c1 [TCMDC-132249],105.1
18,Cc1ccccc1CNc1nccc(NCCC(=O)Nc2ccccc2)n1 [TCMDC-134913],50.88
19,O=C(Nc1ccccc1)N(Cc1ccc(-c2cccc(CNC3CCCC3)c2)cc1)C1CCN(Cc2ccccc2)CC1 [TCMDC-140601],107.8
20,CNC(=O)c1cnc(Nc2ccc(N3CCOCC3)cc2)nc1Nc1cccc(O)c1 [TCMDC-141385],-8.649
21,O=C(NC1CCN(Cc2ccc(Cl)cc2)CC1)c1cn(-c2ccccc2)nc1-c1cccnc1 [TCMDC-125254],-34.02
22,COc1ccc(NC(=O)[C@H](Cc2ccccc2)Nc2cc(C)nc(NCCc3ccccc3OC)n2)cc1 [TCMDC-134801],16.26
23,N=c1n(Cc2ccc(Cl)cc2)c2ccccc2n1CC(O)c1ccc(Cl)c(Cl)c1 (stereo not drawn) [TCMDC-123813],91.34
24,CCCCCCCN1C2CCC1CC(CCOc1ccnc3ccc(OC)cc13)C2 (centres unmarked) [TCMDC-139275],73.47

row,SMILES,% Inhibition [%]
1,O=C(C=Cc1ccc(Cl)c(Cl)c1)NCCCCCN1CCC(CCCNC(=O)C2CC2c2ccccc2)CC1 (centres unmarked) [TCMDC-139572],-16.95
2,Cc1ccc(NC(=O)c2ccc(CN3CCCN(CC4CCCCC4)CC3)cc2)cc1F [TCMDC-136393],-36.95
3,O=C(Nc1cc(Cl)cc(Cl)c1)c1cc(Cl)c(=O)n(Cc2ccc(Cl)cc2)c1 [TCMDC-123810],18.7
4,Cc1cc(N(C)C)nc(Nc2ccc(NC(=O)Nc3ccccc3)cc2)n1 [TCMDC-124961],-7.652
5,Cc1ccc(OCCCCONC(=O)c2ccccc2)cc1 [TCMDC-131756],2.332
6,O=C(NCC1CC1)C1Cc2c([nH]c3ccc(Br)cc23)C2(CCN(CCc3ccccc3)CC2)N1 (centres unmarked) [TCMDC-141180],-28.21
7,N=C(N)Nc1ccc(Cc2ccc(NC(=N)N)cc2)cc1 [TCMDC-137917],-14.93
8,COc1ccc(C2CCN(CCN3CCC(NC(=O)c4cccc(-c5ccncc5)c4)CC3)CC2)c(OC)c1 [TCMDC-135431],-2.358
9,COc1cc(Cc2cnc(N)nc2N)cc(OCCCCCCN2C(=O)c3ccccc3C2=O)c1OC [TCMDC-138043],3.318
10,O=C(Nc1ccc(Cl)cc1)c1ccc(CN2CCCN(Cc3cccc(Cl)c3)CC2)cc1 [TCMDC-136405],70.05
11,O=C(Nc1ccccc1F)NC1CCN(c2ccnc(Nc3ccc(F)cc3)n2)CC1 [TCMDC-133632],-30.06
12,O=C(Nc1ccc([N+](=O)[O-])cc1)Nc1nc2ccc(Cl)cc2s1 [TCMDC-123703],38.6
13,CCC[C@@H]([C@@H](CC1CCCCC1)C(=O)NC(C(=O)Nc1nccs1)C(CC)c1ccccc1)N(O)C=O (some centres unmarked) [TCMDC-137999],-15.87
14,COc1cccc(CNC(=O)c2ccnc(-c3cccc(CN(C)C4CCN(C)CC4)c3)c2)c1 [TCMDC-134500],23.23
15,COc1ccc2nccc([C@@H](O)CN3CCC(NCc4nc5c(F)cc(F)cc5[nH]4)CC3)c2c1 [TCMDC-140664],-52.05
16,CCOc1cc(C(=O)NC2CCN(Cc3ccccc3)C2)ccc1-c1nc2ccc(Cl)cc2[nH]1 (centres unmarked) [TCMDC-140911],-5.376
17,Cc1c(CNCCCNc2cc(=O)c3ccccc3[nH]2)sc(-c2ccco2)c1Br [TCMDC-141065],-27.75
18,CN1CCCC(COc2cc3c(cc2Br)CCN3C(=O)Nc2ccc(-c3ccncc3)c(Cl)c2)C1 (centres unmarked) [TCMDC-139230],96.61
19,CCc1ccc(NC(=O)c2ccc(CN3CCCN(Cc4ccc(C)s4)CC3)cc2)cc1 [TCMDC-136449],10.45
20,CCn1c(-c2nonc2N)nc2cnc(Oc3cccc(NC(=O)c4ccc(OCCN5CCCCC5)cc4)c3)cc21 [TCMDC-135778],-14.59
21,CN(C)C(CNC(=O)c1cc(-c2ccncc2)c(-c2ccc(NC(=O)Nc3cccc(Cl)c3)cc2)o1)c1ccccc1 (centres unmarked) [TCMDC-135781],-15.22
22,COc1cccc(C(=O)C2CC2CN2CC=C(c3c[nH]c4cccc(Br)c34)CC2)c1 (centres unmarked) [TCMDC-136773],-17.42
23,COc1ccc(CNC(=O)c2cnc3c(O)cccc3c2Nc2cccc(NC(=O)c3ccc(Cl)c(Cl)c3)c2)cc1.O=C(O)C(F)(F)F [TCMDC-139607],97.23
24,COc1cc2ncnc(Nc3ccc(OCc4ccccc4Br)c(Cl)c3)c2cc1OC [TCMDC-131913],20.89

row,SMILES,% Inhibition [%]
1,COc1ccc(CN(C2CC2)C(C)C(=O)c2[nH]c(C)c(C(C)=O)c2C)cc1 (centres unmarked) [TCMDC-125037],53.61
2,CC(C)CN(c1nc(C(=O)NNC(=O)[C@H](CC2CC2)NC(=O)c2cc3cc(OCCN4CCCCC4)ccc3o2)cs1)C1CC1 [TCMDC-139232],55.6
3,CC(CCc1ccccc1)NCC(O)c1cccc([N+](=O)[O-])c1 (stereo not drawn) [TCMDC-125728],-0.1444
4,CCCCOc1cc(OC)c2ccccc2c1CCNCCCCNCCc1c(OCCCC)cc(OC)c2ccccc12 [TCMDC-137845],110.3
5,O=C(Nc1ccc(OC2CCN(Cc3ccsc3)CC2)c(Cl)c1)c1cccs1 [TCMDC-133740],-2.262
6,CCCCCCN(CCCCCC)CCCCNc1c2ccc(Cl)cc2nc2ccc(OC)cc12 [TCMDC-137520],100.6
7,O=C(/C=C/c1ccc(Cl)c(Cl)c1)NCCCCCN1CCC(CCNC(=O)c2snnc2-c2ccccc2)CC1 [TCMDC-140007],-18.32
8,CCc1c(CCNCCCCCCNCCc2ccc([N+](=O)[O-])cc2)ccc(OC)c1OC [TCMDC-132066],101.3
9,Cc1ccccc1C1CCN(C2CCC(NC(=O)/C=C/c3cccc(Cl)c3F)CC2)CC1 (centres unmarked) [TCMDC-133513],-35.56
10,CN1CCN(c2ccc(CNc3ccc4ncc(-c5ccc(OC(F)(F)F)cc5)n4n3)cc2)CC1 [TCMDC-136689],-0.7792
11,O=C(Nc1ccc(-c2cccc(-c3nc4ccc(F)cc4[nH]3)c2)cc1)c1ccncc1 [TCMDC-136957],-5.175
12,COC(=O)c1cccc(CNCc2cccc(-c3cccc(-c4nc5cccc(C)c5[nH]4)c3)c2)c1.O=C(O)C(F)(F)F [TCMDC-132946],7.725
13,Cc1ccc(O)c(CN2CCCC(COC(c3ccc(F)cc3)c3ccc(F)cc3)C2)c1 (stereo not drawn) [TCMDC-136033],-2.358
14,Cc1cc(Nc2ccccc2)nc(NCCOc2ccccc2)n1 [TCMDC-137574],48.49
15,COc1cc2c(cc1OC)CN(c1cc(N)c3cc(OC)c(OC)cc3n1)CC2.CS(=O)(=O)O [TCMDC-131968],54.76
16,Fc1ccc2[nH]c(-c3ccc(-c4ccc(CNCC5CCCO5)cc4)cc3)nc2c1.O=C(O)C(F)(F)F (centres unmarked) [TCMDC-133097],36.17
17,O=C(NCCCN1CCC(N2CCCCC2)CC1)C1=Cc2cc(Br)ccc2OC1 [TCMDC-124696],29.02
18,COc1ccc(OC)c(NC(=O)C2c3ccccc3C(=O)N(CC(C)C)C2c2cccs2)c1 (centres unmarked) [TCMDC-124759],26.61
19,Cc1ccc(N2C(N)=NC(N)=NC2c2ccccc2)cc1 (stereo not drawn) [TCMDC-123675],47.57
20,CC1CCCC(NCc2c(O)ccc3ccccc23)C1 (centres unmarked) [TCMDC-137601],28.2
21,COc1cc(C(=O)NCc2nn(CCN3CCC(N4CCCC4)CC3)cc2-c2ccc(Cl)c(Cl)c2)cc(OC)c1OC [TCMDC-141966],24.89
22,Cc1cc(NCCC(=O)NCCOc2ccccc2)nc(Nc2ccccc2)n1 [TCMDC-134732],39.63
23,CO/C(=C\C=C\c1cc2cc(Cl)c(Cl)cc2[nH]1)C(=O)NCCCN1CCN(c2cccc(O)c2)CC1 [TCMDC-139248],6.724
